This is an account of results in PubChem BioAssay.

The source made the active and inactive calls.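 Rule for the calls, unless noted: active = NADPH fluorescence slope more negative than the mean of all samples by about 3 SD, 99.7% confidence; inactive = the rest.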

Test [1] in a line: inhibitors of TNFa-induced NFkB p65 translocation, primary screen, imaging, HUVEC, MLSMR starter and 10KST1 sets (AID 438;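 active = inhibition above 20% together with a positive visual image hit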;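 note: compound added about 3h40 before a 20 min TNFalpha stimulation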;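 for inhibition: signal is the nuclear over cytoplasmic p65 intensity ratio per well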). As to conditions: HUVEC TNFa-induced p65 nuclear translocation; cell count: measured here: nuclei count (cytotoxicity indicator), at 2.08 µM; inhibition: at 2 µM, stronger effect = higher value, 0% TNFa-plus-vehicle, 100% no-TNFa wells.
The nature of test [2]: reduction of polyQ htt aggregates in cells – imaging, exon1htt(103Q)mCFP cells, high-content imaging, primary screen (AID 483;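 active = visual image review flags a hit and inhibition of aggregation exceeds 20%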;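 note: compound exposure lasted 3 days before fixation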;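 for nuclei count: percent of the per-plate median nuclei count of sample wells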). To be noted: exon1htt(103Q)mCFP cell line, aggregate imaging, at 2 µM; inhibition of aggregation: stronger effect = higher value; nuclei count: measured here: cell count, toxicity.
The nature of test [3]: endothelial E-selectin expression blockers – imaging, HUVEC, immunofluorescence, MLSMR starter and 10KST1 sets, primary screen (AID 487;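 active = visually confirmed hit in the image check and inhibition above 20%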;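 for inhibition: signal is fraction of cell area covered by stained E-selectin grains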;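 for nuclei count: 100% = median nuclei count of all wells on the same plate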). As to conditions: HUVEC TNFalpha-induced E-selectin immunofluorescence imaging, at 2 µM; inhibition: stronger effect = higher value; nuclei count: measured here: cell number, toxicity.
The target in test [4] is Voltage-gated potassium channel subunit beta-2 (Rattus norvegicus) (UniProt P62483). Put plainly: inhibitors of rat Kvbeta2 reductase activity – biochemical, NADPH fluorescence, primary screen (AID 622;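 active = fluorescence slope higher than the sample average by over 3 SD, cut at about -0.22 in these data, passing the limit was not always enough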;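 note: slope of raw intensity against log time taken from 70 to 1610 s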). To be noted: recombinant KvBeta, 4-cyanobenzaldehyde reduction, at 10 µM, stronger effect = higher value.
Test [5] has the same target. Put plainly: enhancers of rat Kvbeta2 NADPH turnover – biochemical, NADPH fluorescence, primary screen (AID 623).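 Note: fluorescence intensity change per second fitted from 20 to 320 s.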 To be noted: Recombinant KvBeta, NADPH fluorescence decrease slope, 10 min; at 10 µM; stronger effect = lower value.
Test [6] concerns the target Alpha-2C adrenergic receptor (Homo sapiens) (UniProt P18825). The test can be described thus: compounds altering alpha2C-coupled GIRK flux – cell-based, HEK293 alpha2C/GIRK1/2, thallium flux, primary screen (AID 624;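 active = fluorescence slope after compound addition differing from the mean of all screened samples at 99.7% confidence, in either direction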;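 note: slope of fluorescence ratio to pre-addition baseline per second over 15 to 24 s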). As to conditions: thallium flux BTC fluorescence, at 10 µM, actives lie on both sides.
Test [7] is described as follows: blockers of RIG-like receptor reporter activation – cell-based, Sendai virus stimulus, luciferase, 10K MLSCN set, TLR/RLR signaling modifier project, primary screen (AID 602276;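 active = inhibition at or above 50% at 10 µM; inactive = inhibition below 50%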;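 note: firefly luciferase from ISG56 promoter only with Renilla not read in this screen; 0% = Sendai virus plus DMSO and 100% = medium plus DMSO without virus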). To be noted: HEK293 RL24 IRF3 luciferase reporter, at 10 µM, stronger effect = higher value.
The nature of test [8]: TLR3 IRF3 reporter activation blockers – cell-based, poly I:C stimulus, luciferase, 10K MLSCN set, primary screen (AID 602277;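 active = inhibition of the reporter signal at or above 50%; inactive = inhibition below 50%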). As to conditions: HEK293-TLR3 RL24 IRF3 luciferase reporter, at 10 µM, stronger effect = higher value. Background: A reporter such as luciferase makes a cellular process visible.

Chain of Voltage-gated potassium channel subunit beta-2 (Rattus norvegicus) (P62483 whole entry, looked up): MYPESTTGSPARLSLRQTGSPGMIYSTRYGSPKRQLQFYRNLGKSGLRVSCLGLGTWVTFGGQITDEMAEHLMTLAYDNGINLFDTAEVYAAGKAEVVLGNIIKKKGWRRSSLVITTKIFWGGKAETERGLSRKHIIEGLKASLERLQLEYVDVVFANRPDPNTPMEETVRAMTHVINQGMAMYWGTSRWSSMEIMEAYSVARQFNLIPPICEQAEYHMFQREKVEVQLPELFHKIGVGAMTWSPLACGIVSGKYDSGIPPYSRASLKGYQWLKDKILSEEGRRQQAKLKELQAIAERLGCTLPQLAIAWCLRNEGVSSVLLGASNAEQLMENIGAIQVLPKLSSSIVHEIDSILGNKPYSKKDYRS
Chain of Alpha-2C adrenergic receptor (Homo sapiens) (P18825 whole entry, looked up): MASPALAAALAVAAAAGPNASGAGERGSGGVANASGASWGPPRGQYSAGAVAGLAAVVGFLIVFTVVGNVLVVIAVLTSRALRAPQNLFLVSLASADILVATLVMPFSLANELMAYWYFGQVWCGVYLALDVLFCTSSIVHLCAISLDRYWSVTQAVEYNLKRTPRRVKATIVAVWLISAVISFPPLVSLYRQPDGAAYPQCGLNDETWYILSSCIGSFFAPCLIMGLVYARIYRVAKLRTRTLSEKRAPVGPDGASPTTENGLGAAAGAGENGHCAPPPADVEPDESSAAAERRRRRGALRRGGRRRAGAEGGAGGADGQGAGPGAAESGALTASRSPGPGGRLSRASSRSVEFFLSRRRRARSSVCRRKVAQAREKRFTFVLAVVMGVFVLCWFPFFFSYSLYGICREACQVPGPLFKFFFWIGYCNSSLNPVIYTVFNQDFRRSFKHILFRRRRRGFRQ

Broadly, the inhibition is the change of the read-out against control, counted positive when it falls. For the molecule `O=C(NCc1ccccn1)C(C(=O)c1ccc(F)cc1)n1ccccc1=O` (stereo not given), the cell count in test [1] worked out at 531. In addition, the inhibition was -1.5% (inactive) in test [1], -117% (inactive) in test [3], -10.6% (inactive) in test [7] and 3.51% (inactive) in test [8]. The inhibition of aggregation in test [2] was 3.1% (inactive). The nuclei count was 70.7% in test [2] and 219% in test [3]. Besides, the fluorescence slope in test [4] is -0.472 (inactive). Also, the NADPH fluorescence slope in test [5] was -3.8e-05 (inactive). Further, the slope in test [6] is 0.0066 (inactive).
Take `CCOC(=O)CSc1nc2sc(C)c(C)c2c(=O)n1C`: the cell count in test [1] came out at 259. The inhibition in test [1] was 12.5% (inactive); in test [3] it was 8.8% (inactive); in test [7], 11% (inactive); in test [8], 26% (inactive). Also, in test [2], the inhibition of aggregation was 25.6% (inactive). Also, the nuclei count is 76.8% in test [2] and 113% in test [3]. In test [4], the fluorescence slope is -0.36 (inactive). Further, the NADPH fluorescence slope in test [5] was 1.9e-05 (inactive). Besides, the slope in test [6] was 0.00254 (inactive).
In the case of `CCOC(=O)c1ccc(Oc2nc(SC)nc(N(C)C)n2)cc1`, in test [1], the cell count was determined as 467. The inhibition is 5.5% (inactive) in test [1], -308% (inactive) in test [3], 3.96% (inactive) in test [7] and 4.44% (inactive) in test [8]. For the same molecule, the inhibition of aggregation in test [2] was -5.2% (inactive). In addition, the results for the nuclei count in test [2] and in test [3] were 110% and 133%, respectively. In addition, the fluorescence slope in test [4] is -0.34 (inactive). The NADPH fluorescence slope in test [5] is 7.8e-06 (inactive). The slope in test [6] is 0.00652 (inactive).
For `O=C(Nc1cccc(-c2nnc(-c3ccccc3)o2)c1)C1CCCCC1`, the cell count in test [1] came to 666. Also, the inhibition in test [1] was -2.8% (inactive); in test [3] it was -21.3% (inactive); in test [7] it was -20.4% (inactive); in test [8], -62.4% (inactive). In addition, the inhibition of aggregation in test [2] was -15.1% (inactive). In addition, the nuclei count was 109% in test [2] and 116% in test [3]. For the same molecule, the fluorescence slope in test [4] was -0.589 (inactive). For the same molecule, the NADPH fluorescence slope in test [5] is -1.7e-05 (inactive). For the same molecule, the slope in test [6] was 0.00531 (inactive).
`CC1(C)Oc2ccc3ccc(=O)oc3c2C(N2CCCCC2)C1O` (stereo not given): the cell count in test [1] was 329. Moreover, the inhibition was -4.5% (inactive) in test [1], -30.2% (inactive) in test [3], 18.2% (inactive) in test [7] and 33.6% (inactive) in test [8]. Moreover, the inhibition of aggregation in test [2] is 15% (inactive). For the same molecule, the nuclei count in test [2] turned out to be 94.7%; in test [3] it was 104%. In test [4], the fluorescence slope is -0.34 (inactive). The NADPH fluorescence slope in test [5] is 1.2e-05 (inactive). Also, the slope in test [6] is 0.00144 (inactive).
For the molecule `CCSc1cc(C2C(C(=O)OC)=C(C)NC3=C2C(=O)CCC3)c(C)o1` (stereo not given), the cell count in test [1] turned out to be 737. Also, the inhibition in test [1] was -6.1% (inactive); in test [3], -52.7% (inactive); in test [7], 16.1% (inactive); in test [8], 22.6% (inactive). Moreover, the inhibition of aggregation in test [2] is 8.4% (inactive). The nuclei count in test [2] came out at 96.3%; in test [3], 129%. Moreover, the fluorescence slope in test [4] is -0.593 (inactive). Besides, in test [5], the NADPH fluorescence slope is -2.7e-05 (inactive). Moreover, in test [6], the slope is 0.00339 (inactive).
Regarding `C=CCOc1ccccc1/C=c1\sc2nc(=O)c(C)nn2c1=O`, the cell count in test [1] amounted to 704. Besides, the inhibition was -11.1% (inactive) in test [1], -31.3% (inactive) in test [3], 15.6% (inactive) in test [7] and 26.5% (inactive) in test [8]. Moreover, the inhibition of aggregation in test [2] was 7.5% (inactive). For the same molecule, the nuclei count in test [2] was 100%; in test [3] it was 106%. Moreover, the fluorescence slope in test [4] was -0.362 (inactive). Also, the NADPH fluorescence slope in test [5] was 1.8e-05 (inactive). In addition, the slope in test [6] was 0.0042 (inactive).
For the molecule `O=C(CN1CCN(c2cccc(Cl)c2)CC1)N1CCCC1`, the cell count in test [1] was found to be 330. Moreover, the inhibition in test [1] was -8.7% (inactive); in test [3], -69% (inactive); in test [7], -11.1% (inactive); in test [8] it was -35.4% (inactive). For the same molecule, the inhibition of aggregation in test [2] is 19.2% (inactive). Further, the nuclei count in test [2] was found to be 73%; in test [3], 87.6%. Also, in test [4], the fluorescence slope is -0.581 (inactive). Also, the NADPH fluorescence slope in test [5] was -1.8e-05 (inactive). For the same molecule, the slope in test [6] is 0.00658 (inactive).
Consider `COC(=O)CSc1cc(C)nc(NC(C)=O)n1`, for which the cell count in test [1] is 703. For the same molecule, the inhibition is 11% (inactive) in test [1], -5.3% (inactive) in test [3], 6.12% (inactive) in test [7] and 17.7% (inactive) in test [8]. For the same molecule, the inhibition of aggregation in test [2] is -16.4% (inactive). The values for the nuclei count in test [2] and in test [3] were 98.3% and 110%, respectively. For the same molecule, the fluorescence slope in test [4] was -0.586 (inactive). Further, in test [5], the NADPH fluorescence slope was -4.5e-05 (inactive). Further, the slope in test [6] was 0.0055 (inactive).
With `COc1ccc(C)cc1NC(=O)COCC(=O)O`, the cell count in test [1] turned out to be 710. Also, the inhibition in test [1] is -28.6% (inactive); in test [3] it was -22.9% (inactive); in test [7] it was -0.927% (inactive); in test [8] it was 9.35% (inactive). Further, the inhibition of aggregation in test [2] is 4.1% (inactive). For the same molecule, the nuclei count in test [2] worked out at 100%; in test [3], 102%. Moreover, the fluorescence slope in test [4] is -0.605 (inactive). Also, the NADPH fluorescence slope in test [5] was -1.6e-05 (inactive). For the same molecule, the slope in test [6] is 0.00568 (inactive).
